# Measurements from PubChem BioAssay (NCI).
# The panel holds about 83,000 compounds, 20% with a hit somewhere; the sample as a whole holds those more often.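 Single-concentration screen, 48 h exposure, 96-well plates. Endpoint: percent growth. Below 10 = active.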 Values without a mark were called inactive. The source made the active and inactive calls.
# Columns and labels:
# Assay in all cases: NCI-60 one-dose screen, 48 h (100 = growth as untreated, 0 = no growth, -100 = all killed)
# Settings in all cases: 10 µM
# NCI-H23 lung = test system: NCI-H23 lung
# NCI-H226 lung = test system: NCI-H226 lung
# NCI-H322M lung = test system: NCI-H322M lung
# HOP-62 NSCLC = test system: HOP-62 NSCLC
# NCI-H460 lung = test system: NCI-H460 lung
# HOP-92 NSCLC = test system: HOP-92 NSCLC
# NCI-H522 lung = test system: NCI-H522 lung
# A549/ATCC NSCLC = test system: A549/ATCC NSCLC
# 786-0 renal = test system: 786-0 renal
# COLO 205 colon = test system: COLO 205 colon
# DU-145 prostate = test system: DU-145 prostate
# K-562 leukemia = test system: K-562 leukemia
# MALME-3M melanoma = test system: MALME-3M melanoma
# MDA-MB-231 breast = test system: MDA-MB-231 breast
# SF-268 CNS = test system: SF-268 CNS
# SF-295 CNS = test system: SF-295 CNS
# SF-539 CNS = test system: SF-539 CNS
# UACC-257 melanoma = test system: UACC-257 melanoma
# M14 melanoma = test system: M14 melanoma
SMILES,growth (NCI-H23 lung),growth (NCI-H226 lung),growth (NCI-H322M lung),growth (HOP-62 NSCLC),growth (NCI-H460 lung),growth (HOP-92 NSCLC),growth (NCI-H522 lung),growth (A549/ATCC NSCLC),growth (786-0 renal),growth (COLO 205 colon),growth (DU-145 prostate),growth (K-562 leukemia),growth (MALME-3M melanoma),growth (MDA-MB-231 breast),growth (SF-268 CNS),growth (SF-295 CNS),growth (SF-539 CNS),growth (UACC-257 melanoma),growth (M14 melanoma)
O=C(Cn1nc(-c2ccccc2)ccc1=O)NNC(=S)NC1CCCCC1,105%,105%,99.6%,104%,136%,116%,104%,114%,105%,135%,117%,90.4%,105%,109%,113%,101%,97.3%,111%,122%
CN1C(=O)N(C)C2SC(N/N=C/c3ccc(F)cc3)=NC21 (centres undefined),63.5%,75.6%,97.4%,53.5%,32.6%,71.1%,14.7%,49.6%,50.2%,46.5%,76.3%,15%,40.1%,38.7%,52.1%,30.8%,29.3%,67.7%,23.8%
Cc1cc(=O)oc2cc(OCCCCOc3ccc(/C=C/C(=O)Nc4cccc(Cl)c4)cc3)ccc12,57.2%,35.9%,87.4%,54.9%,54.4%,50.9%,60.3%,55.4%,54.7%,62.3%,46.5%,63.8%,29.8%,88.3%,61.4%,78.6%,72.6%,81.5%,71.9%
CCOc1ccc2ncc(C#Cc3cncc(C(=O)Nc4ccc(CN5CCN(C)CC5)c(C(F)(F)F)c4)c3)n2n1,-70% (active),-59.1% (active),-76% (active),-46.8% (active),-52.9% (active),-46.6% (active),-41.3% (active),-33.9% (active),-43.8% (active),-45.8% (active),-96.7% (active),4.86% (active),-81.9% (active),-88.9% (active),-49.4% (active),-88.5% (active),-97.9% (active),-62.2% (active),-73% (active)
O=C(NO)c1ccc(CNC(=O)[C@H]2Cc3c([nH]c4ccccc34)[C@H](c3ccc(Cl)cc3)N2)cc1,-50.8% (active),28.2%,28.5%,2.45% (active),10.3%,-17.1% (active),-35.2% (active),24.5%,22.6%,-82.7% (active),10.7%,9.83% (active),6.92% (active),-11.1% (active),22.6%,-17.4% (active),2.84% (active),15.1%,23%
O=C(CNc1nc(-c2ccccc2)cs1)Nc1ccc(Br)cc1,-90.8% (active),-58.6% (active),-99.5% (active),-78.8% (active),-61.5% (active),-71.5% (active),-77.8% (active),-82.3% (active),-73.2% (active),-77.4% (active),-92.3% (active),6.7% (active),-82.4% (active),-92.5% (active),-12.5% (active),-97.5% (active),-98.3% (active),-73.8% (active),-86.5% (active)
CN(C(=O)c1ccc(C(C)(C)C)cc1)c1sc2c(c1C#N)CCC(=O)C2,-29.1% (active),62.6%,88.4%,34.6%,35.6%,21.9%,-45.8% (active),91.5%,50.3%,80.7%,80.7%,11.7%,-6.14% (active),-74.4% (active),18.5%,-0.987% (active),-86.1% (active),97%,19.3%
O=C(CSc1nnc(-c2ccc3nc(-c4ccc(Cl)cc4)[nH]c3c2)o1)Nc1ccc(Cl)cc1,-73.9% (active),-68.8% (active),-66.5% (active),-56.4% (active),-51.3% (active),-6.37% (active),-45.1% (active),-58.4% (active),-76.8% (active),7.13% (active),2.3% (active),5.7% (active),-78.6% (active),-87.1% (active),-6.48% (active),-99.4% (active),-100% (active),-32.6% (active),-50.6% (active)
O=C(CSc1nnc(-c2c[nH]c3ccccc23)n1-c1ccccc1)c1ccc(Cl)cc1,40.8%,17.6%,58.7%,47.1%,60.1%,65%,67%,37.5%,44.9%,42.6%,88.4%,69%,64%,51.7%,69.4%,55%,49.5%,72.3%,80.6%
COc1cc2c3c(n(CCCNC(C)C)c(=O)c2cc1OC)-c1nc2c(cc1C3=O)OCO2,16.5%,-32.2% (active),60.3%,5.84% (active),-74.2% (active),66.5%,50.9%,-62.8% (active),-78.3% (active),-67.6% (active),8.46% (active),2.95% (active),-92.3% (active),-90.5% (active),-72.5% (active),11.7%,-6.71% (active),-30.4% (active),-48.8% (active)
CN(C)CCNC(=O)OCCCCOc1cc(O)c2c(=O)cc(-c3ccccc3)oc2c1,-2.08% (active),12.1%,-31.2% (active),2.14% (active),-33.9% (active),-42.6% (active),-77% (active),4.88% (active),-34.5% (active),-46.4% (active),-27% (active),8.72% (active),-96.8% (active),-77.8% (active),-44.9% (active),-90.5% (active),-100% (active),-79.7% (active),-75.1% (active)
COc1ccc(-c2cc(C(=O)N=Nc3c(O)[nH]c4ccc(Br)cc34)c3ccccc3n2)cc1,5.57% (active),50.6%,70%,91.6%,5.22% (active),71.4%,57.7%,61.1%,80.1%,53.2%,19.9%,10.2%,45.9%,-68.2% (active),64.4%,35.3%,31.7%,102%,42.6%
O=C(CSc1nnc(-c2c[nH]c3ccccc23)n1-c1ccccc1)Nc1ccc(C(=O)/C=C/c2cccc([N+](=O)[O-])c2)cc1,86.2%,72.7%,100%,98.2%,99.2%,104%,82.1%,97.2%,101%,119%,95.9%,86.1%,90.9%,91.7%,78.8%,88.4%,89.6%,102%,94.1%
O=C1CCC(N2Cc3cc(CC(=O)Nc4ccc(N5CCCCC5)cc4)ccc3C2=O)C(=O)N1 (centres undefined),93.8%,16.3%,56.6%,23.5%,98.6%,-5.24% (active),65.3%,68.3%,42.5%,37.5%,94.5%,77.3%,-25.4% (active),7.12% (active),61.9%,57.4%,65.6%,102%,39.4%
CC(=O)c1ccc(Nc2nc(SC(C)C)nc(-c3ccccc3)c2C#N)cc1,22.4%,-25.1% (active),24.2%,-27.8% (active),20.2%,-15.8% (active),64.6%,57.3%,-56.6% (active),74.7%,43.8%,43%,8.39% (active),-0.399% (active),41.1%,-40.7% (active),-17.4% (active),96.1%,73.8%
COc1ccc(CN2[C@H](C(=O)NCCCCCCC(=O)NO)Cc3c([nH]c4ccccc34)[C@H]2C2CC2)cc1,-17.5% (active),28.1%,9.54% (active),14%,6.41% (active),-24.5% (active),-44.6% (active),17.3%,17.4%,-94.8% (active),9.36% (active),7.5% (active),1.45% (active),-23% (active),14.5%,-58.8% (active),2.87% (active),9.9% (active),17.6%
